From PubChem BioAssay AID1508601 (ICCB-Longwood Screening Facility, Harvard Medical School, 2020) come the findings set out here.

About 85 (1%) of roughly 5,700 compounds were called active. No stated cut-off is given here; in the data, active means p53-positive nuclei above about 36% (passing the limit was not always enough); inactive means the rest. Many of the other results were omitted from the sample, so actives are more common in it than they were.

Test [1] in a line: nuclear p53 accumulation, HPV+ cells – imaging, p53-positive nuclei imaging, 24 h, 48 h (AID 1508601). Particulars: 24/48 h.
Test [2] has as its target Cellular tumor antigen p53 (Homo sapiens) (UniProt P04637). Described as above. Particulars: 24/48 h, stronger effect = higher value.
Setting [3] is: measured here: cell number at 24 h, Library stock concentration: 80 uM.
The mark [4] stands for this setting: measured here: cell number at 24 h, Library stock concentration: 400 uM.
The mark [5] stands for this setting: measured here: cell number at 24 h, Library stock concentration: 2 mM.
Where [6] appears, read: measured here: cell number at 24 h, Library stock concentration: 10 mM.
Setting [7] is: measured here: cell number at 48 h, Library stock concentration: 80 uM.
The mark [8] stands for this setting: measured here: cell number at 48 h, Library stock concentration: 400 uM.
The mark [9] stands for this setting: measured here: cell number at 48 h, Library stock concentration: 2 mM.
[10] abbreviates: measured here: cell number at 48 h, Library stock concentration: 10 mM.
The mark [11] stands for this setting: Library stock concentration: 80 uM.
Setting [12] is: Library stock concentration: 400 uM.
The mark [13] stands for this setting: Library stock concentration: 2 mM.
Setting [14] is: Library stock concentration: 10 mM.
Setting [15] is: measured here: p53 positive nuclei at 24 h, Library stock concentration: 80 uM.
Where [16] appears, read: measured here: p53 positive nuclei at 24 h, Library stock concentration: 400 uM.
The mark [17] stands for this setting: measured here: p53 positive nuclei at 24 h, Library stock concentration: 2 mM.
Where [18] appears, read: measured here: p53 positive nuclei at 24 h, Library stock concentration: 10 mM.
[19] abbreviates: measured here: cell number at 24 h, Library stock concentration: 3.33 mM.
Setting [20] is: measured here: cell number at 48 h, Library stock concentration: 3.33 mM.
The mark [21] stands for this setting: Library stock concentration: 3.33 mM.
[22] abbreviates: measured here: p53 positive nuclei at 24 h, Library stock concentration: 3.33 mM.

Cellular tumor antigen p53 (Homo sapiens), sequence (P04637 whole entry, looked up): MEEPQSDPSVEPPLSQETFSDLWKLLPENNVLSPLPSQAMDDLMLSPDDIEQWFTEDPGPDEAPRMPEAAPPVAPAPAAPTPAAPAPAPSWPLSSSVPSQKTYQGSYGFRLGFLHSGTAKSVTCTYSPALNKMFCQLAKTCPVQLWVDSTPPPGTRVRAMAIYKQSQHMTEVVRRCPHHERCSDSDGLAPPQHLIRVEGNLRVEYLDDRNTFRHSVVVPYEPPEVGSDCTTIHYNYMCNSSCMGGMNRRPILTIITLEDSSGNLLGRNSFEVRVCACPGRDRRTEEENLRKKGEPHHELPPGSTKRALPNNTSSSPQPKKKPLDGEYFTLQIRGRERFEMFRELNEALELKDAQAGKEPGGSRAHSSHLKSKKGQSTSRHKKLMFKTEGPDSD

Regarding `CCC(=O)N1CCN(c2ccc(-n3c(=O)ccc4cnc5ccc(-c6cnc7ccccc7c6)cc5c43)cc2C(F)(F)F)CC1`, the nuclei count, normalised was found to be 68.5% in test [1] (setting [3]); 59.7% in test [1] (setting [4]); 55.8% in test [1] (setting [5]); 43.7% in test [1] (setting [6]); 64.8% in test [1] (setting [7]); 49% in test [1] (setting [8]). The figures for the nuclei count, normalised in test [1] (setting [9]) and in test [1] (setting [10]) were 36.2% and 21.9%, respectively. Besides, the p53-positive nuclei, normalised in test [2] (setting [11]) was -0.0521% (inactive); in test [2] (setting [12]), -0.0367% (inactive); in test [2] (setting [13]), 0.993% (inactive); in test [2] (setting [14]) it was 11.8% (inactive); in test [2] (setting [15]) it was 0.45%; in test [2] (setting [16]) it was 0.126%. Further, the p53-positive nuclei, normalised turned out to be 0.287% in test [2] (setting [17]) and 0.768% in test [2] (setting [18]).

As for `Cc1cn(C2OC(CO)C(O)C2F)c(=O)[nH]c1=O` (centres undefined), the nuclei count, normalised in test [1] (setting [19]) was determined as 108%; in test [1] (setting [20]) it was 103%. Besides, the figures for the p53-positive nuclei, normalised in test [2] (setting [21]) and in test [2] (setting [22]) were -0.314% (inactive) and -0.356%, respectively.

For `COC(=O)N1C(=O)[C@](c2ccccc2)(C2CCCC2)N1C(=O)OC`, the nuclei count, normalised in test [1] (setting [3]) was found to be 90.3%; in test [1] (setting [4]), 87.6%; in test [1] (setting [5]), 93.9%; in test [1] (setting [6]) it was 90.1%; in test [1] (setting [7]), 91.7%; in test [1] (setting [8]), 93.5%. For the same compound, the nuclei count, normalised worked out at 99.5% in test [1] (setting [9]) and 96.9% in test [1] (setting [10]). Also, the p53-positive nuclei, normalised is -0.0853% (inactive) in test [2] (setting [11]); -0.162% (inactive) in test [2] (setting [12]); 0.00515% (inactive) in test [2] (setting [13]); 0.0597% (inactive) in test [2] (setting [14]); -0.136% in test [2] (setting [15]); -0.136% in test [2] (setting [16]). Besides, the p53-positive nuclei, normalised in test [2] (setting [17]) amounted to 0.165%; in test [2] (setting [18]) it was 0.0248%.

Consider `Cc1cc(C)c(/C=C2\C(=O)Nc3ccccc32)[nH]1`, for which the nuclei count, normalised in test [1] (measured here: cell number at 24 h, concentration not given here) turned out to be 96.2%; in test [1] (measured here: cell number at 48 h, concentration not given here), 102%. Besides, the p53-positive nuclei, normalised in test [2] (concentration not given here) was 0.0559% (inactive); in test [2] (measured here: p53 positive nuclei at 24 h, concentration not given here), 0.0506%.

With `Cc1cc(C)c(C=C2C(=O)Nc3ccccc32)[nH]1`, the nuclei count, normalised in test [1] (setting [19]) was 116%; in test [1] (setting [20]), 119%. Besides, the p53-positive nuclei, normalised was -0.0521% (inactive) in test [2] (setting [21]) and -0.278% in test [2] (setting [22]).

For the compound `COc1cc(=C2C=c3ccccc3=N2)[nH]c1=Cc1[nH]c(C)cc1C`, the nuclei count, normalised in test [1] (setting [3]) was 104%; in test [1] (setting [4]) it was 82.2%; in test [1] (setting [5]) it was 74.9%; in test [1] (setting [19]) it was 71.2%; in test [1] (setting [6]), 65.9%; in test [1] (setting [7]), 101%. Further, the nuclei count, normalised is 75.4% in test [1] (setting [8]), 60.3% in test [1] (setting [9]), 61.8% in test [1] (setting [20]) and 52.6% in test [1] (setting [10]). Moreover, the p53-positive nuclei, normalised in test [2] (setting [11]) was 0.397% (inactive); in test [2] (setting [12]), 74% (active); in test [2] (setting [13]), 142% (active); in test [2] (setting [21]), 137% (active); in test [2] (setting [14]), 105% (active); in test [2] (setting [15]) it was 0.165%. The p53-positive nuclei, normalised in test [2] (setting [16]) was 72.4%; in test [2] (setting [17]), 167%; in test [2] (setting [22]), 159%; in test [2] (setting [18]), 137%.

Turning to `Nc1ccn(C2C=C(CO)C(O)C2O)c(=O)n1` (centres undefined), the nuclei count, normalised was found to be 108% in test [1] (measured here: cell number at 24 h, Library stock concentration: 500 nM); 117% in test [1] (measured here: cell number at 24 h, Library stock concentration: 1.5 uM); 110% in test [1] (measured here: cell number at 24 h, Library stock concentration: 4.6 uM); 119% in test [1] (measured here: cell number at 24 h, Library stock concentration: 13.7 uM); 115% in test [1] (measured here: cell number at 24 h, Library stock concentration: 41 uM); 83.8% in test [1] (measured here: cell number at 24 h, Library stock concentration: 123 uM). Also, the nuclei count, normalised in test [1] (measured here: cell number at 24 h, Library stock concentration: 370 uM) came out at 70%; in test [1] (measured here: cell number at 24 h, Library stock concentration: 1.111 mM) it was 73.4%; in test [1] (measured here: cell number at 24 h, Library stock concentration: 3.333 mM), 65.6%; in test [1] (setting [6]), 65.3%; in test [1] (measured here: cell number at 48 h, Library stock concentration: 500 nM), 109%; in test [1] (measured here: cell number at 48 h, Library stock concentration: 1.5 uM), 111%. Besides, the nuclei count, normalised in test [1] (measured here: cell number at 48 h, Library stock concentration: 4.6 uM) came out at 111%; in test [1] (measured here: cell number at 48 h, Library stock concentration: 13.7 uM), 117%; in test [1] (measured here: cell number at 48 h, Library stock concentration: 41 uM), 105%; in test [1] (measured here: cell number at 48 h, Library stock concentration: 123 uM), 67.3%; in test [1] (measured here: cell number at 48 h, Library stock concentration: 370 uM), 54.3%; in test [1] (measured here: cell number at 48 h, Library stock concentration: 1.111 mM), 57.7%. In addition, the nuclei count, normalised amounted to 52.7% in test [1] (measured here: cell number at 48 h, Library stock concentration: 3.333 mM) and 52% in test [1] (setting [10]). For the same compound, the p53-positive nuclei, normalised was -0.14% (inactive) in test [2] (Library stock concentration: 500 nM); -0.145% (inactive) in test [2] (Library stock concentration: 1.5 uM); 0.0813% (inactive) in test [2] (Library stock concentration: 4.6 uM); -0.00208% (inactive) in test [2] (Library stock concentration: 13.7 uM); -0.138% (inactive) in test [2] (Library stock concentration: 41 uM); 0.289% (inactive) in test [2] (Library stock concentration: 123 uM). Further, the p53-positive nuclei, normalised in test [2] (Library stock concentration: 370 uM) is -0.0266% (inactive); in test [2] (Library stock concentration: 1.111 mM) it was 0.668% (inactive); in test [2] (Library stock concentration: 3.333 mM) it was 0.138% (inactive); in test [2] (setting [14]), 0.496% (inactive); in test [2] (measured here: p53 positive nuclei at 24 h, Library stock concentration: 500 nM) it was 0.0935%; in test [2] (measured here: p53 positive nuclei at 24 h, Library stock concentration: 1.5 uM), -0.093%. The p53-positive nuclei, normalised is -0.13% in test [2] (measured here: p53 positive nuclei at 24 h, Library stock concentration: 4.6 uM); 0.115% in test [2] (measured here: p53 positive nuclei at 24 h, Library stock concentration: 13.7 uM); -0.0784% in test [2] (measured here: p53 positive nuclei at 24 h, Library stock concentration: 41 uM); 0.089% in test [2] (measured here: p53 positive nuclei at 24 h, Library stock concentration: 123 uM); 0.146% in test [2] (measured here: p53 positive nuclei at 24 h, Library stock concentration: 370 uM); 0.68% in test [2] (measured here: p53 positive nuclei at 24 h, Library stock concentration: 1.111 mM). Moreover, the p53-positive nuclei, normalised turned out to be 0.184% in test [2] (measured here: p53 positive nuclei at 24 h, Library stock concentration: 3.333 mM) and 0.519% in test [2] (setting [18]).
